From PubChem
Compounds with a hit are over-represented: about 4.6% of the library has one in this group of screens.
tim10-1 inh: growth inhibitors of tim10-1 mutant yeast, primary screen, luminescence, uHTS | S. cerevisiae tim10-1 ts strain growth, BacTiter-Glo, 24 h | inhibition, % at 20 µM | hit rate 2.2% among 330,000 | AID 463190, 2010;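 active means inhibition of at least 40%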;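 further: mutant grown at 25 °C; 0% = DMSO wells with yeast and 100% = wells holding no yeast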
SKKanGAS inh: S. pyogenes SKKanGAS growth inhibitors in kanamycin, primary screen, streptokinase expression inhibitor project, SKKanGAS strain, BacTiter-Glo luminescence; inhibition, % at 7.5 µM; hit rate 1.3% among 300,000; 6 h;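 active means mean replicate score, as percent of positive control median, at least 50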;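 further: strain carries kanamycin resistance gene driven by streptokinase promoter and grows in 40 µg/ml kanamycin; loss of luminescence reflects streptokinase promoter inhibition or plain growth inhibition; 0% = median of DMSO wells and 100% = positive control at its reference dose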
NALP3 yeast inh: NALP3 inflammasome inhibitors in reconstituted yeast, primary screen, luminescence, uHTS; AID 2825, 2010; Yeast reconstituted NLRP3/ASC/caspase-1, beta-gal luminescence, 24 h; hit rate 0.39% among 330,000; inhibition, % at 10 µM;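 active means inhibition of 50% or more; inactive means inhibition below 50%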;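 further: plate controls were induced DMSO wells for no effect and uninduced yeast grown without galactose for full effect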
tim23-1 inh: growth inhibitors of tim23-1 mutant yeast, primary screen, luminescence, uHTS; S. cerevisiae tim23-1 growth, BacTiter-Glo luminescence, 24 h; inhibition, % at 20 µM; hit rate 1.3% among 330,000;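 active means growth inhibition of the mutant yeast at or above 50%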;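 further: temperature-sensitive mutant grown at 25 °C; plate controls were DMSO-treated mutant yeast for no effect and medium wells lacking yeast for full effect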
TIM10 inh: growth inhibitors of isogenic TIM10 control yeast, primary screen, counter-screen for tim10-1 yeast inhibitor project, luminescence, uHTS | hit rate 1.4% among 330,000 | S. cerevisiae TIM10 strain growth, BacTiter-Glo luminescence, 24 h | inhibition, % at 10 µM;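 active means inhibition of 40% or more at the single tested concentration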;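 further: wild-type TIM10 isogenic control strain grown at permissive 25 °C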
PfHsp90 set2: growth inhibition of PfHsp90-expressing yeast, primary screen, antimalarial PfHsp90 inhibitor project, S. cerevisiae, BacTiter-Glo luminescence, single point, set 2. inhibition, % at 9.4 µM. hit rate 0.32% among 310,000. BacTiter-Glo ATP, 48 h; yeast lacking PDR1 and PDR3 efflux regulators. AID 504621, 2011;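 active means every replicate shows inhibition above about 80%, whatever the replicate mean, limit read from the data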;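 further: 0% = DMSO neutral controls and 100% = 20 µM radicicol positive controls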
NALP3 yeast conf: NALP3 inhibitors retested in yeast, confirmation, luminescence, single concentration; shares compounds with NALP3 yeast inh; yeast expressing human NALP3; inhibition, % at 10 µM; hit rate 81% among 1,300; in the data active means inhibition above about 48%
Casp1 ASC ctr: CASP1-PYCARD signaling inhibition in yeast, confirmatory test, counterassay for NLRP3 inhibitor program, one-dose | hit rate 66% among 1,000 | inhibition, % at 10 µM | shares compounds with NALP3 yeast inh | yeast expressing Caspase-1-ASC, luminescence counter screen
NALP3 yeast rt: NALP3 inhibitors in yeast, repeat test, confirmation, luminescence, single concentration, retest | yeast expressing human NALP3, luminescence read-out | hit rate 53% among 1,000 | shares compounds with NALP3 yeast inh | inhibition, % at 10 µM
Active calls of the source: *; ? = inconclusive; · = no result given. Unless noted, no stated cut-off is given here; in the data, active means inhibition above about 50%; inactive means the rest.

SMILES	tim10-1 inh	SKKanGAS inh	NALP3 yeast inh	tim23-1 inh	TIM10 inh	PfHsp90 set2	NALP3 yeast conf	Casp1 ASC ctr	NALP3 yeast rt
Cc1cc(OCc2nc3ccccc3s2)ccc1N	16	-8	55*	23	22	-17	42	·	·
Cc1nc2cc(C(F)(F)F)ccc2n1C	16	-4	-20	6	-2	-90	·	·	·
Cc1ccc(NC(=O)c2cc3ccccc3o2)cc1Cl	-4	-4	50*	47	38	10	68*	39	40
CC(C)N1CCN(Cc2coc3ccccc3c2=O)CC1CCO (configuration not stated)	9	-3	5	3	20	-8	·	·	·
Cc1ccc(-c2nc3cnccn3c2Nc2ccc3c(c2)OCO3)o1	37	-2	2	37	15	-2	·	·	·
Oc1[nH]c2ccc(Br)cc2c1N=Nc1ccc(C(F)(F)F)cn1	35	23	25	-6	31	-35	·	·	·
Cc1ccc(S(=O)(=O)Nc2cccc3cccnc23)cc1	34	?	2	25	27	-46	·	·	·
Cc1cc(NC(=O)CSc2nc(C)c(C)c(=O)[nH]2)no1	-5	3	8	10	-7	·	·	·	·
Nc1c(-c2ccccc2)cnn1-c1cccc(C(F)(F)F)c1	-25	21	60*	-16	-41	5	62*	62*	53*
COCCn1c(C)c(C)c(S(=O)(=O)c2ccccc2)c1N	6	2	9	3	7	-18	·	·	·
Cc1cccc(NC2CCCCC2NS(=O)(=O)c2ccccc2)c1 (configuration not stated)	14	7	-9	32	16	0	·	·	·
O=C1C(=C(c2ccccc2)c2ccccc2)Nc2ccccc21	-11	10	62*	27	6	12	8	·	·
CC(C(=O)N1CCCC1)N(c1ccccc1)S(C)(=O)=O (configuration not stated)	-10	-10	19	8	-5	23	·	·	·
N#Cc1ccccc1OCC(=O)NC(=O)NC1CCS(=O)(=O)C1 (configuration not stated)	-6	·	15	3	5	·	·	·	·
O=C(NC(=S)Nc1c(Cl)ccc2nsnc12)c1ccco1	28	6	5	16	3	-13	·	·	·
COC(=O)c1sc2nc3c(cc2c1N)CCCC3	3	2	51*	34	12	-95	66*	64*	58*
O=C1Nc2ccccc2S/C1=C/c1cccs1	-3	-9	65*	31	19	-3	-1	·	·
Cc1nn2c(Nc3ccc(F)cc3)c3c(nc2c1-c1ccccc1)CCC3	8	4	-2	-8	5	-3	·	·	·
NCCC(=O)N1c2ccccc2Sc2ccccc21	-12	-5	68*	-5	-8	-31	78*	62*	77*
CCCCCCCCCCS(=O)(=O)N/N=C/c1ccc(O)cc1	31	4	50*	-21	21	-4	70*	44	47
FC(F)(F)c1ccc(Cl)c(NC(=S)NC2CC2)c1	8	3	3	21	1	14	·	·	·
C=CCn1c(=O)c2ccccc2n2c(SCC(N)=O)nnc12	2	3	24	13	0	-7	·	·	·
CCCc1nc2c(=O)n(C)c(=O)nc-2n(C)n1	·	·	·	·	·	-31	·	·	·
Cc1ccc(NN2C(=O)C=C(c3ccccc3)C2=O)cc1	-5	18	83*	36	9	·	72*	96*	62*
CN(C)Cc1cc(C(F)(F)F)ccc1C(O)(c1ccccc1)c1ccccc1	·	·	·	·	·	-16	·	·	·
SMILES	tim10-1 inh	SKKanGAS inh	NALP3 yeast inh	tim23-1 inh	TIM10 inh	PfHsp90 set2	NALP3 yeast conf	Casp1 ASC ctr	NALP3 yeast rt
Cc1cccc(C(=O)Nc2scc(-c3ccc(Br)cc3)c2C(=O)O)c1	12	89*	61*	43	4	-16	61*	13	26
Cc1ccc([N+](=O)[O-])cc1NC(=O)c1ccc(C(C)(C)C)cc1	25	-15	57*	23	17	20	51*	44	28
CCOC(=O)c1c(-c2ccccc2)nc2ccccn12	20	1	97*	15	16	-10	99*	99*	99*
Cc1cccc(C(=O)Nc2cccc(C(=O)N/N=C/c3ccncc3)c2)c1	12	-3	14	10	5	3	·	·	·
Cc1ccc(Nc2nc(N)c3ccccc3n2)cc1Cl	5	9	55*	44	25	26	65*	38	32
CCOC(=O)N1CCN(C(=O)C(=O)c2cn(CC(=O)N3CCCCCC3)c3ccccc23)CC1	-6	2	1	-4	-2	-4	·	·	·
O=C(NCCCN1CCOCC1)c1cccnc1SCc1ccccc1Cl	14	-8	19	-2	-5	-13	·	·	·
Cc1ccccc1OCCn1c(=S)[nH]c2ccccc21	23	6	53*	40	32	-23	79*	67*	42
CC1Cc2nc(SCC(=O)OCc3ccccc3)n(C)c(=O)c2S1 (configuration not stated)	4	0	59*	7	-35	-12	70*	43	39
S=C(Nc1cc(Cl)cc(Cl)c1)NC1CCN(Cc2ccccc2)CC1	12	16	56*	7	16	19	53*	·	·
Oc1c(N=Nc2ccccc2)sc2ccccc12	1	8	51*	7	3	8	71*	·	·
CCN(CC)S(=O)(=O)c1ccc(C(=O)Nc2cc(C)cc(C)c2)cc1	26	4	51*	23	38	-7	52*	32	42
CN(C)CCCn1c(NC(=O)C2CCCCC2)nc2ccccc21	-12	-1	12	-9	-15	5	·	·	·
O=C(Nc1ccc(Br)cc1)Nn1cnnc1	9	1	18	14	14	4	·	·	·
